Only some compounds are listed: those with a hit (about 32% of all), similar ones and a draw of the others.
PostGolgi yeast – phenotypic screen on post-Golgi transport, primary screen. post-Golgi transport phenotypic cell assay. inhibition, % at 10 µM. actives 0.9% (n = 98,000). AID 739, 2007;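 also: yeast cells grown in 1536-well plates; yeast grown about 18 h at 30C before absorbance read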
CYP2C9 act – human CYP2C9 activators, primary screen, biochemical, luminescence. Cytochrome P450 2C9 (Homo sapiens), P11712. recombinant CYP2C9, luciferin-H conversion; stronger effect = higher value; factor 1 = untreated enzyme, 0 = blocked. activation factor at 5 µM. actives 1.4% (n = 96,000);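 active = activation factor of 2 or more for CYP2C9 at a 5 µM dose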;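 also: 0 = sulfaphenazole-blocked wells and 1 = vehicle-only wells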
CYP2C19 inhib – blockers of cytochrome P450 2C19 activity – biochemical, luminescence, ADME assay, primary screen | CYP2C19 Supersomes, luciferin-H EGE luminescence, 30 min | inhibition, % at 5 µM | actives 21% (n = 96,000);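 active = CYP2C19 inhibition above a set limit at 5 µM in the primary screen, cut at about 50% in these data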;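 also: plate controls were negative control wells for no effect and 2.5 mM tranylcypromine positive control for full effect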
Target sequence (P33261 whole entry, looked up): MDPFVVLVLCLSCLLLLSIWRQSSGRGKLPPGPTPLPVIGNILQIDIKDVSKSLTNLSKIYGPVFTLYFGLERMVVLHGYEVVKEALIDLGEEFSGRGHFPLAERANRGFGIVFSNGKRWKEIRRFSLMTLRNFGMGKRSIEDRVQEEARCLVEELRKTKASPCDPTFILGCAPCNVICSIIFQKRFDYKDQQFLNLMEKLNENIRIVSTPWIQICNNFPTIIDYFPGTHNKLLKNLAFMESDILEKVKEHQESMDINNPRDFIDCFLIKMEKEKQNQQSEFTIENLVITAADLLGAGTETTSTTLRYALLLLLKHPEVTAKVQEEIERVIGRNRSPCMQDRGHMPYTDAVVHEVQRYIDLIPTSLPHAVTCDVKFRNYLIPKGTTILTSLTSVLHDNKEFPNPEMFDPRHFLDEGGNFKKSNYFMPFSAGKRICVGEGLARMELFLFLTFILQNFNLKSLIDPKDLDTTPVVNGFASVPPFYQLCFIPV
PostGolgi ctrl – growth inhibition of yeast control strain, primary screen, counter-screen for post-Golgi transport modulator project | efflux-deficient yeast background strain, growth absorbance A615, 16 h | inhibition, % at 10 µM | actives 5% (n = 98,000) | AID 738, 2007
CYP2C9 inh – blockers of cytochrome P450 2C9 activity – biochemical, luminescence, ADME assay, primary screen. CYP2C9 Supersomes, luciferin-H conversion. inhibition, % at 5 µM. actives 20% (n = 96,000);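 active = blocking of liver enzyme CYP2C9 beyond about 50% at 5 µM, limit read from the data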
CYP2C19 act – human CYP2C19 activators, primary screen, biochemical, luminescence; Cytochrome P450 2C19 (Homo sapiens), P33261; recombinant CYP2C19, luciferin-H EGE luminescence; stronger effect = higher value; 0 = fully inhibited enzyme, 1 = untreated enzyme; activation factor at 5 µM; 96,000 tested, under 10 active; AID 1025, 2008;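 active = activation factor of at least 2 at 5 µM in the primary screen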;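 also: 0 = wells with 2.5 mM tranylcypromine and 1 = vehicle-only wells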
* marks the source's active call; other numbers are inactive results. Rule as the data show it, unless noted: active = inhibition above about 30%; inactive = the rest.

What do the screens show for `N#Cc1ccc(CSc2nnc(-c3cccc(S(=O)(=O)N4CCCCC4)c3)o2)cc1`?
PostGolgi yeast: -10; CYP2C9 act: 0.8; CYP2C19 inhib: 20; PostGolgi ctrl: 20; CYP2C9 inh: 19; CYP2C19 act: 0.8

What do the screens show for `O=C(CS(=O)CC(=O)N(CC(=O)NC1CCCC1)C1CCCCC1)Nc1ccc(F)cc1` (stereo not drawn)?
PostGolgi yeast: 4; CYP2C9 act: 0.4; CYP2C19 inhib: 8; PostGolgi ctrl: 7; CYP2C9 inh: 57*; CYP2C19 act: 0.9

Results for COc1ccc(C(C)=O)cc1CSc1nnc(C)s1 ?
PostGolgi yeast: -10; CYP2C9 act: 1; CYP2C19 inhib: 66*; PostGolgi ctrl: 4; CYP2C9 inh: -2; CYP2C19 act: 0.3

What do the screens show for `CC(NC(=O)CC(O)(C(F)(F)F)C(F)(F)F)c1ccccc1` (stereo not drawn)?
PostGolgi yeast: 1; CYP2C9 act: 0.4; CYP2C19 inhib: 78*; PostGolgi ctrl: 5; CYP2C9 inh: 57*; CYP2C19 act: 0.2

Results for COc1ccc(CNC(=O)C(c2ccc(C)o2)N(C(=O)c2csnn2)c2ccc(C(C)C)cc2)cc1 (stereo not drawn) ?
PostGolgi yeast: 5; CYP2C9 act: 0.5; CYP2C19 inhib: 51*; PostGolgi ctrl: 0; CYP2C9 inh: 52*; CYP2C19 act: 0.5

What do the screens show for `CC(=O)Nc1ccc(-c2nnc(SCc3c(C)cc(C)cc3C)n2C)cc1`?
PostGolgi yeast: -11; CYP2C9 act: 0.8; CYP2C19 inhib: 2; PostGolgi ctrl: 1; CYP2C9 inh: 15; CYP2C19 act: 1

How did O=C(NCc1cccs1)c1cnn2cccnc12 do in these assays?
PostGolgi yeast: -2; CYP2C9 act: 1.1; CYP2C19 inhib: 33; PostGolgi ctrl: 0; CYP2C9 inh: -14; CYP2C19 act: 0.7

Results for COc1ccc(C(=O)Nc2ccc(Cl)cc2C(=O)NCc2ccco2)cc1OC ?
PostGolgi yeast: -4; CYP2C9 act: 0.4; CYP2C19 inhib: 29; PostGolgi ctrl: 12; CYP2C9 inh: 63*; CYP2C19 act: 0.7

Results for Cc1csc(SCC(=O)O)n1 ?
PostGolgi yeast: 1; CYP2C9 act: 1; CYP2C19 inhib: 4; PostGolgi ctrl: 11; CYP2C9 inh: 3; CYP2C19 act: 1

What do the screens show for `O=C(CSc1nnc(Cc2ccccc2)n1-c1ccc(Cl)cc1)N1CCOCC1`?
PostGolgi yeast: 1; CYP2C9 act: 1; CYP2C19 inhib: 8; PostGolgi ctrl: 7; CYP2C9 inh: 1; CYP2C19 act: 0.9

Results for CCOC(=O)c1ccc(Oc2nc(OC)nc(N(C)C)n2)cc1 ?
PostGolgi yeast: 4; PostGolgi ctrl: 15

How did CCC(=O)Nc1cccc(Oc2nc(C)cc(C)c2C#N)c1 do in these assays?
PostGolgi yeast: -2; CYP2C9 act: 1.1; CYP2C19 inhib: -6; PostGolgi ctrl: 3; CYP2C9 inh: -10; CYP2C19 act: 1.1

How did CCOC(=O)/C(=N\Nc1ccc(Cl)cc1)c1csc(Nc2ccccc2)n1 do in these assays?
PostGolgi yeast: 4; CYP2C9 act: 0.1; CYP2C19 inhib: 12; PostGolgi ctrl: -2; CYP2C9 inh: 87*; CYP2C19 act: 0.9

How did CCOC(=O)c1c(C)c(C(=O)NCc2cccnc2)c(C)n1CC do in these assays?
PostGolgi yeast: -9; CYP2C9 act: 0.4; CYP2C19 inhib: 70*; PostGolgi ctrl: 7; CYP2C9 inh: 60*; CYP2C19 act: 0.3

Results for Oc1ccc(N2CCN(C(=S)NCCc3ccccc3)CC2)cc1 ?
PostGolgi yeast: 105*; CYP2C9 act: 0.6; CYP2C19 inhib: 51*; PostGolgi ctrl: 90*; CYP2C9 inh: 38; CYP2C19 act: 0.5

What do the screens show for `COc1ccccc1-c1nnc(NC(C)=O)s1`?
PostGolgi yeast: 7; CYP2C9 act: 2.1*; CYP2C19 inhib: -7; PostGolgi ctrl: 10; CYP2C9 inh: -110; CYP2C19 act: 1.1

What do the screens show for `CC(C)CCOc1ccc(C(=O)O)cc1`?
PostGolgi yeast: 2; CYP2C9 act: 0.2; CYP2C19 inhib: 83*; PostGolgi ctrl: 6; CYP2C9 inh: 83*; CYP2C19 act: 0.2

How did CCOc1cccc2sc(NC(=O)CC)nc12 do in these assays?
PostGolgi yeast: -4; CYP2C9 act: 0.3; CYP2C19 inhib: 18; PostGolgi ctrl: 5; CYP2C9 inh: 75*; CYP2C19 act: 0.8

How did COC(=O)c1ccc(Cn2cnc3c(cnn3-c3ccc(F)cc3)c2=O)o1 do in these assays?
PostGolgi yeast: 0; CYP2C9 act: 0.5; CYP2C19 inhib: 15; PostGolgi ctrl: 19; CYP2C9 inh: 50*; CYP2C19 act: 0.8

What do the screens show for `N#CC1=C(S)N(c2ccccc2)C(c2cccs2)NC1=O` (stereo not drawn)?
PostGolgi yeast: -3; CYP2C9 act: 0.7; CYP2C19 inhib: 3; PostGolgi ctrl: 5; CYP2C9 inh: 30; CYP2C19 act: 1

Results for Cc1ccccc1OCc1nnc2c3cnn(C)c3ncn12 ?
PostGolgi yeast: -9; CYP2C9 act: 1; CYP2C19 inhib: 41; PostGolgi ctrl: 34*; CYP2C9 inh: 1; CYP2C19 act: 0.6

What do the screens show for `CC(Sc1ccc(Cl)cc1)C(=O)Nc1ccccc1C(=O)N1CCOCC1` (stereo not drawn)?
PostGolgi yeast: -7; CYP2C9 act: 1.1; CYP2C19 inhib: -5; PostGolgi ctrl: 3; CYP2C9 inh: -10; CYP2C19 act: 1.1

Results for Cc1ccccc1NS(=O)(=O)c1cccc(-c2nnc(-c3ccccc3)o2)c1 ?
PostGolgi yeast: -11; CYP2C9 act: 0.6; CYP2C19 inhib: 12; PostGolgi ctrl: 1; CYP2C9 inh: 37; CYP2C19 act: 0.9

What do the screens show for `O=C(OCc1nnc(-c2ccccc2)o1)c1ccc2c(c1)OCO2`?
PostGolgi yeast: -13; CYP2C9 act: 0.2; CYP2C19 inhib: 65*; PostGolgi ctrl: 23; CYP2C9 inh: 81*; CYP2C19 act: 0.3

What do the screens show for `CCOc1cc(CNC(=O)CN2C(=O)c3ccccc3S2(=O)=O)ccc1OC`?
PostGolgi yeast: 13; CYP2C9 act: 0.8; CYP2C19 inhib: 6; PostGolgi ctrl: 8; CYP2C9 inh: 19; CYP2C19 act: 0.9

How did COc1ccc(C2C3=C(CCCC3=O)Nc3c(-c4ccccc4)c(C)nn32)cc1 (stereo not drawn) do in these assays?
PostGolgi yeast: 0; CYP2C9 act: 0.6; CYP2C19 inhib: 71*; PostGolgi ctrl: 8; CYP2C9 inh: 35; CYP2C19 act: 0.3

Results for Cc1cc(NC(=O)CC23CC4CC(C2)CC(CC(=O)Nc2cc(C)on2)(C4)C3)no1 ?
PostGolgi yeast: -3; CYP2C9 act: 0.9; CYP2C19 inhib: 14; PostGolgi ctrl: 24; CYP2C9 inh: 11; CYP2C19 act: 0.9

Screens (PubChem)
